# Screening data from PubChem BioAssay.
# A selection: hits, their analogues and other compounds. The true share with any hit is near 3.7%.
# Nrf2 block: inhibitors of Nrf2 signaling. A549 ARE-Fluc reporter, luciferase luminescence, 18-24 h. Potency, µM (titrated, usually from 46 µM), for the others: at the highest dose activity change, negative = inhibition, most hits filed as inhibitors. hit rate 2.1% among 360,000. AID 504444; also: % is scaled to controls: 0 for no effect and ±100 for the full control effect; nearly all actives have a fitted effect of over 60% in size
#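 Nrf2 function is reported as luminescence of an ARE-controlled luciferase in A549 cells. Compounds were tested at several concentrations, and a CellTiter-Fluor read on the same wells flagged cytotoxicity.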
# ELG1 repair inh: blocks ELG1-dependent DNA repair in HEK293T cells. HEK293T ELG1-luciferase reporter, luminescence, 16 h; DNA damage induced by 5-fluorouridine. Potency, µM (top dose mostly 46.1 µM), for the others: at the top dose activity change, negative = inhibition, actives largely listed as inhibitors. hit rate 2.3% among 330,000; also: % is scaled to controls: 0 for no effect and ±100 for the full control effect; nearly all actives have a fitted effect of over 55% in size
#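 5-Fluorouridine DNA damage + compound/DMSO, 2,000 cells/well, 16 h, 37 °C/5% CO2. ONE-Glo, 30 min RT, luminescence. Readout = decrease in reporter signal.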
# A549 viability: counter-screen for Nrf2 inhibitors: cytotoxicity in A549 cells | hit rate 0.16% among 390,000 | A549 ARE-Fluc cells, CellTiter-Fluor viability, 18-24 h | Potency, µM (highest dose often 46 µM), inactives show at the top dose activity change, negative = cytotoxicity, most hits filed as inhibitors; also: % is scaled to controls: 0 for no effect and ±100 for the full control effect
#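 A549 ARE_Fluc cells in 5% FBS OPTI-MEM were exposed to compounds in concentration-response for 18-24 h at 37 deg C. Viability was read by CellTiter-Fluor fluorescence (Ex 405/Em 525) after 30 min, before the luciferase read.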
# Nrf2 ARE act: activates Nrf2 signaling; AREc32 ARE-luciferase reporter (MCF7-derived line), luminescence, 24 h; Potency, µM (titrated, usually from 46.1 µM), for the others: at the highest dose activation, actives largely listed as activators; hit rate 0.31% among 410,000; AID 624171; also: % of control where 0% means no effect; nearly all actives have a fitted effect of over 65% in size
#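 Each well held 1000 AREc32 cells, which were incubated with compound for 24 hr at 37 deg C after overnight attachment, and ARE reporter activity was quantified by firefly luciferase luminescence.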
# An asterisk follows results filed as active; ? = inconclusive; . = no result shown; [ ] = remark or other dose. Calls follow the shape of the dose curve; as a rule, active = well fitted curve in the direction sought with a large enough effect; inconclusive = small, poorly fitted or top-dose-only effect, or another doubt; inactive = no such curve, though single readings can be large; an effect the other way counts as inactive or inconclusive. Potency is read from the fitted curve at half-maximal effect.
SMILES,Nrf2 block,ELG1 repair inh,A549 viability,Nrf2 ARE act
CN(C)CCNC(=O)/C=C/c1cn(-c2ccccc2)nc1-c1cc2ccccc2oc1=O,-4%,-12%,-5%,0%
CC(=O)c1sc2nc(-c3cccs3)cc(C(F)(F)F)c2c1N,10%,-5%,12%,6.3µM*
COc1ccc(-n2nc(C(=O)NCC(=O)N3CCCCCC3)c3ccccc3c2=O)cc1,13%,17%,-9%,3%
CCCN1CCN(C(=O)c2cc(COc3ccc4ncccc4c3)on2)CC1,5.2µM*,-27%,-18%,2%
COc1ccc(CCNc2oc(COc3ccccc3F)nc2C#N)cc1,6%,5%,-2%,3%
CCOc1ccc2oc(C(=O)N(C)CC(=O)Nc3ccc(OCC)c(OCC)c3)c(C)c2c1,-4%,?,5%,2%
COc1ccc(CCNC(=O)c2cccnc2)cc1OC,.,5%,-7%,0%
Cc1ccc(Cl)cc1NC(=O)C(=O)NCCc1sc(-c2ccc(F)cc2)nc1C,.,.,-1%,0%
COc1ccc(OC)c(-c2csc(NC(=O)Cc3cccs3)n2)c1,16µM*,?,-6%,7%
O=C(CN1C(=O)NC(Cc2c[nH]c3ccccc23)C1=O)Nc1cccc(S(=O)(=O)N2CCCCCC2)c1 (stereo not drawn),?,21µM*,-1%,-1%
O=C(CN1C(=O)NC2(CCCC2)C1=O)OCCOc1ccc(Cl)cc1,-10%,?,1%,-1%
Cc1cccc(N2CCN(C(=O)Cn3cnc4sc(C)c(S(=O)(=O)N5CCN(c6ncccn6)CC5)c4c3=O)CC2C)c1 (stereo not drawn),-29%,.,-8%,0%
COc1cccc(CNC(=O)Cn2nc(C)c3sc4ccccc4c3c2=O)c1OC,-8%,.,8%,3%
COc1cc(C2Nc3ccccc3-c3cc(C)nn32)ccc1O (stereo not drawn),28%,.,8%,5%
CN(Cc1ccc(F)cc1)C(=O)c1cccc(S(=O)(=O)N2CCN(c3ccccc3)CC2)c1,23µM*,18µM*,-12%,2%
Cc1cc(Br)cn2c(Cc3ccsc3)c(-c3cccc(Cl)c3)nc12,.,.,.,7%
CCOC(=O)Cc1csc(NC(=O)c2ccc(S(=O)(=O)N3CCCCC3)cc2)n1,-75%,-34%,-12%,0%
O=C(NCCc1ccc(C(F)(F)F)cc1)C1CCC(=O)N(CCCc2ccccc2)C1 (stereo not drawn),-17%,5%,1%,0%
O=C(CCC(=O)N(CC(=O)NC1CCCC1)Cc1ccccc1Cl)Nc1nccs1,-8%,-8%,4%,0%
CC(=O)NCCNc1nc2cc(-c3ccc(Cl)cc3C)sc2c(=O)n1C,.,.,.,1%[9.22 µM]
CC(OC(=O)c1cc(-c2cccnc2)nc2ccccc12)C(=O)Nc1ccc2ccccc2c1 (stereo not drawn),?,18µM*,-8%,0%
Cc1onc(-c2ccccc2)c1C(=O)NC(=S)NNC(=O)c1ccccc1O,?,3%,-9%,0%
COc1cc(C(C(=O)NC2CCCC2)N(C(=O)c2snc(C(N)=O)c2N)c2ccccc2)cc(OC)c1OC (stereo not drawn),-19%,1%,-18%,0%
COc1cc(CN(C(=O)c2ccc(OC(C)C)cc2)c2ccccn2)cc(OC)c1OC,5.2µM*,.,-5%,4%
CCOC(=O)c1c(C)[nH]c(C(=O)N/N=C/c2cccc(OC)c2)c1C,-20%,?,-1%,3%
SMILES,Nrf2 block,ELG1 repair inh,A549 viability,Nrf2 ARE act
Cc1ccc(S(=O)(=O)Oc2ccc(/C=N/NC(=O)c3nn(C)cc3Cl)cc2)cc1,18µM*,?,-11%,1%
Cc1[nH]c2ccccc2c1C(=O)COC(=O)C1CC(O)CN1S(=O)(=O)c1ccc(Cl)cc1 (stereo not drawn),-7%,-20%,-3%,0%
CCCC(=O)N(CCc1ccc(OC)cc1)Cc1nc2ccccc2c(=O)[nH]1,23µM*,?,-8%,-1%
Cc1ccccc1COc1ccc(/C=N/NC(=O)c2nnn(-c3nonc3N)c2CN2CCC(C)CC2)cc1,22%,5%,-6%,3%
Cc1ccc(Cl)cc1N1CCN(C(=O)CN2C(=O)c3cccc4cccc2c34)CC1,?,21µM*,9%,0%
O=C(CC(Nc1ccccc1Cl)C(=O)O)c1ccccc1 (stereo not drawn),?,?,2%,?
O=C(NNc1ccccn1)C(=O)NNS(=O)(=O)c1ccc(F)cc1,?,21µM*,-19%,0%
Cc1ccc(-c2c[n+](Cc3cccc(Cl)c3)c3n2CCC3)cc1,?,10µM*,-9%,0%
Cc1ccc(NC(=O)c2ccc(-n3cncn3)c([N+](=O)[O-])c2)cc1F,-7%,-5%,-1%,0%
COc1ccc(-c2csc(NC(=S)NC(=O)c3ccc4ccccc4c3)n2)cc1OC,9.2µM*,-7%,-14%,-1%
Cc1cc(NC(=O)c2cnn3c(C(F)F)cc(-c4ccccc4)nc23)no1,-16%,8.2µM*,-13%,0%
CS(=O)(=O)N(CC(=O)Nc1ccc(CC#N)cc1)c1ccc(C23CC4CC(CC(C4)C2)C3)cc1,15µM*,?,?,4%
CC(=O)Nc1cccc(Oc2ncnc3scc(-c4ccc(C)cc4)c23)c1,18µM*,?,?,0%
Cc1nc2oc3ccccc3c(=O)c2cc1C(=O)O,9%,?,-4%,0%
O=C(NCc1noc2ccccc12)N1CCN(c2ccccc2)CC1,-30%,.,5%,0%
COc1ccc(CNC(=O)Cn2nc(C(F)(F)F)c(Br)c2C)cc1,13%,-7%,3%,-1%
CC1CCC2(CC1)NC(=O)N(CC(=O)Nc1cccc(S(=O)(=O)N3CCCCC3)c1)C2=O (stereo not drawn),18µM*,-9%,-2%,-1%
COc1ccccc1C=NN=C(NN=Cc1ccccc1OC)NN=Cc1ccccc1OC,?,.,?,6%
COC(=O)c1ccc2nc(NC(=O)C(C)(C)C)sc2c1,4.1µM*,?,-5%,0%
O=C(N/N=C/C(Br)=C\c1ccccc1)c1n[nH]c2c1CCC2,?,?,-9%[1.84 µM],14µM*
COc1cccc(C2=Nn3c(nnc3-c3ccccc3O)SC2)c1,-23%,10%,-12%,2%
c1cncc(-c2nc(NCC3COc4ccccc4O3)c3ccccc3n2)c1 (stereo not drawn),?,15µM*,-21%,-1%
O=C(NCCc1ccccc1)c1ccc2c(c1)N(Cc1ccc(Cl)cc1)C(=O)CS2,14%[9.27 µM],.,-10%,4%
CC(=O)c1ccc(N2CCN(C(=O)Nc3ccc(C(C)C)cc3)CC2)cc1,7.3µM*,?,?,2%
CCOC(=O)c1ccc(N2C(=O)c3n[nH]c(-c4ccco4)c3C2c2ccc(C)cc2)cc1 (stereo not drawn),?,.,-24%,-3%
SMILES,Nrf2 block,ELG1 repair inh,A549 viability,Nrf2 ARE act
CCOC(=O)c1c(C)oc2c1c(C=NCCO)c(O)c1ccccc12,15µM*,?,23µM*,1%
COc1ccc(OC)c(Nc2c3ccccc3nc3ccccc23)c1,?,12µM*,?,3%
CS(=O)(=O)Nc1ccc(C(=O)Nc2cccc([N+](=O)[O-])c2)cc1,-16%,0%,-5%,6.3µM*
C=CCn1c(SCCC)nc2ccccc2c1=O,3%,.,-1%,.
CNC(=O)c1ccsc1NC(=O)C1CCN(S(=O)(=O)c2ccc(Cl)s2)CC1,?,18µM*,-4%,0%
CCn1ncc(C2=NOC(C(=O)NCc3ccccc3)C2)c1C (stereo not drawn),.,?,-21%,0%
